# Experimental data: the supplement of paper PMC10720658
# ± gives the standard deviation of the averaged measurements.
# Tested on: AEK1 (Tb927.3.2440)
# Test: percent reduction in TR-FRET probe signal relative to DMSO control; higher = stronger displacement of ATP-site probe (binding)
# Details: 1 µM; incubation time 1 h
row,SMILES,percent reduction in TR-FRET probe signal
1,COc1ccc(S(=O)(=O)N(CCO)c2ccccc2CN(C)C/C=C/c2ccc(Cl)cc2)cc1.O=P(O)(O)O [KN-93 Phosphate],-9.18 ± 9.6%
2,CNC(=O)c1cc(Oc2ccc3nc(N[C@@H]4CCCC[C@H]4O)sc3c2)ccn1,-6.41 ± 1.1%
3,Cn1cc(C2=C(c3ccc(Cl)cc3Cl)C(=O)NC2=O)c2ccccc21,-6.53 ± 5.3%
4,CCN(CC)CCCC(C)Nc1ccnc2cc(Cl)ccc12.O=P(O)(O)O.O=P(O)(O)O (centres undefined) [Chloroquine Phosphate],-15.1 ± 5.7%
5,COc1ccc(COc2cc3oc(=O)c4cc(C(C)O)ccc4c3cc2OC)cc1 (centres undefined) [Palomid 529 (P529)],-5.44 ± 9.3%
6,Cc1nc(Nc2n[nH]c3c2CN(C(=O)N[C@H](CN(C)C)c2ccccc2)C3(C)C)c2sccc2n1,61.8 ± 9.6%
7,Cn1cc(C=C2C(=O)Nc3cccnc32)c2ccccc21,-3.06 ± 6%
8,CC(C)(C)c1cnc(CSc2cnc(NC(=O)C3CCNCC3)s2)o1,-4.82 ± 4.6%
9,CC(C)(C)NS(=O)(=O)c1cncc(-c2cc(F)c3nc(N)nn3c2)c1,-7.77 ± 4.5%
10,Cc1ccc(-c2nn(C(C)(C)C)c3ncnc(N)c23)cc1,-1.9 ± 8.7%
11,CCOc1cc2ncc(C#N)c(Nc3ccc(F)c(Cl)c3)c2cc1NC(=O)/C=C/CN(C)C [Pelitinib (EKB-569)],4.14 ± 4.7%
12,O=C(c1ccc(Nc2nccc(-c3cc4ccccc4s3)n2)cc1)N1CCC(N2CCCC2)CC1 [IKK-16 (IKK Inhibitor VII)],4.07 ± 9.4%
13,O=C(NOC[C@H](O)CO)c1ccc(F)c(F)c1Nc1ccc(I)cc1F,-3.89 ± 11%
14,C[C@@H](NC(=O)c1ncnc(N)c1Cl)c1ncc(C(=O)Nc2cc(C(F)(F)F)c(Cl)cn2)s1,-3.59 ± 11%
15,Cc1nc2c(-c3cnc(N)nc3)nc(N3CCOCC3)nc2n1C(C)C,-5.76 ± 8.3%
16,Cn1cnc(-c2cc3nccc(Oc4ccc(NC(=S)NC(=O)Cc5ccccc5)cc4F)c3s2)c1,10.3 ± 8.6%
17,CC(C)(C#N)c1ccc(N2C(=O)OCc3cnc4ccc(-c5cnc6ccccc6c5)cc4c32)cc1,-6.23 ± 1.2%

row,SMILES,percent reduction in TR-FRET probe signal
1,O=C(NOCC1CC1)c1ccc(F)c(F)c1Nc1ccc(I)cc1Cl,5.58 ± 12%
2,C=CC(=O)N1CCCC(n2c(=O)n(-c3ccc(Oc4ccccc4)cc3)c3c(N)ncnc32)C1 (centres undefined) [ONO-4059 analogue],4.33 ± 16%
3,COc1cc2c(Oc3ccc(NC(=O)C4(C(=O)Nc5ccc(F)cc5)CC4)cc3F)ccnc2cc1OCCCN1CCOCC1,56 ± 11%
4,CNC(=O)c1ccc(C)c(-n2c(C)cc(OCc3ccc(F)cc3F)c(Br)c2=O)c1,-1.42 ± 7.4%
5,CNC(=O)c1ccccc1Nc1nc(Nc2ccc(N3CCOCC3)cc2OC)ncc1Cl,25.1 ± 15%
6,Nc1ccc(-c2ccc3ncc4ccc(=O)n(-c5cccc(C(F)(F)F)c5)c4c3c2)cn1 [Torin 2],1.07 ± 4.9%
7,CCN(CC)CCCCNc1ncc2cc(-c3cc(OC)cc(OC)c3)c(NC(=O)NC(C)(C)C)nc2n1,-17.7 ± 31%
8,COc1cc2c(Oc3ccc4[nH]c(C)cc4c3F)ncnc2cc1OCCCN1CCCC1 [Cediranib (AZD2171)],63.4 ± 7.6%
9,CN1CCCN(C(=O)c2cccc(-c3ccc(/C=C4/C(=O)Nc5ccc(Cl)cc54)o3)c2)CC1.Cl,-0.203 ± 9.8%
10,Oc1cccc(-c2nc(N3CCOCC3)c3oc4ncccc4c3n2)c1,-5.8 ± 6.4%
11,O=C(c1cccc(Cl)c1F)N1CCN(Cc2cccc(Nc3nccs3)n2)CC1,6.09 ± 13%
12,C=CC(=O)Nc1cccc(Nc2nc(Nc3ccc(Oc4ccnc(C(=O)NC)c4)cc3)ncc2F)c1,-4.93 ± 4.3%
13,COc1cc(Nc2c(C#N)cnc3cc(OCCCN4CCN(C)CC4)c(OC)cc23)c(Cl)cc1Cl [Bosutinib (SKI-606)],0.893 ± 13%
14,Cc1cc([C@@H](C)Nc2ccccc2C(=O)O)c2nc(N3CCOCC3)cc(=O)n2c1,-5.32 ± 14%
15,Cn1cnc(N)c2ncnc1-2 [3-Methyladenine (3-MA)],-2.13 ± 5.3%
16,CN1CCN(S(=O)(=O)c2ccc(-c3cnc(N)c(C(=O)Nc4cccnc4)n3)cc2)CC1,-4.29 ± 6.5%
17,COc1ncc(-c2ccc3nccc(-c4ccnnc4)c3c2)cc1NS(=O)(=O)c1ccc(F)cc1F,3.02 ± 16%
